Measured potencies and affinities stand elsewhere. The source made the active and inactive calls.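 How the source made its calls: active means fitted concentration giving half the maximal Nile Red retention below 100 µM; inactive means the rest.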
Each compound was assayed against Multidrug resistance protein CDR1 (Candida albicans) (UniProt P43071) (assay: Candida albicans Cdr1 pump inhibition curves – singleplex, Cherry Pick2 set, dose response (AID 623996)). Settings: S. cerevisiae AD/CaCDR1, Nile Red efflux inhibition, flow cytometry; series mostly up to 100 µM; efflux inhibition response: at the top concentration.
Multidrug resistance protein CDR1 (Candida albicans), sequence (P43071 whole entry, looked up): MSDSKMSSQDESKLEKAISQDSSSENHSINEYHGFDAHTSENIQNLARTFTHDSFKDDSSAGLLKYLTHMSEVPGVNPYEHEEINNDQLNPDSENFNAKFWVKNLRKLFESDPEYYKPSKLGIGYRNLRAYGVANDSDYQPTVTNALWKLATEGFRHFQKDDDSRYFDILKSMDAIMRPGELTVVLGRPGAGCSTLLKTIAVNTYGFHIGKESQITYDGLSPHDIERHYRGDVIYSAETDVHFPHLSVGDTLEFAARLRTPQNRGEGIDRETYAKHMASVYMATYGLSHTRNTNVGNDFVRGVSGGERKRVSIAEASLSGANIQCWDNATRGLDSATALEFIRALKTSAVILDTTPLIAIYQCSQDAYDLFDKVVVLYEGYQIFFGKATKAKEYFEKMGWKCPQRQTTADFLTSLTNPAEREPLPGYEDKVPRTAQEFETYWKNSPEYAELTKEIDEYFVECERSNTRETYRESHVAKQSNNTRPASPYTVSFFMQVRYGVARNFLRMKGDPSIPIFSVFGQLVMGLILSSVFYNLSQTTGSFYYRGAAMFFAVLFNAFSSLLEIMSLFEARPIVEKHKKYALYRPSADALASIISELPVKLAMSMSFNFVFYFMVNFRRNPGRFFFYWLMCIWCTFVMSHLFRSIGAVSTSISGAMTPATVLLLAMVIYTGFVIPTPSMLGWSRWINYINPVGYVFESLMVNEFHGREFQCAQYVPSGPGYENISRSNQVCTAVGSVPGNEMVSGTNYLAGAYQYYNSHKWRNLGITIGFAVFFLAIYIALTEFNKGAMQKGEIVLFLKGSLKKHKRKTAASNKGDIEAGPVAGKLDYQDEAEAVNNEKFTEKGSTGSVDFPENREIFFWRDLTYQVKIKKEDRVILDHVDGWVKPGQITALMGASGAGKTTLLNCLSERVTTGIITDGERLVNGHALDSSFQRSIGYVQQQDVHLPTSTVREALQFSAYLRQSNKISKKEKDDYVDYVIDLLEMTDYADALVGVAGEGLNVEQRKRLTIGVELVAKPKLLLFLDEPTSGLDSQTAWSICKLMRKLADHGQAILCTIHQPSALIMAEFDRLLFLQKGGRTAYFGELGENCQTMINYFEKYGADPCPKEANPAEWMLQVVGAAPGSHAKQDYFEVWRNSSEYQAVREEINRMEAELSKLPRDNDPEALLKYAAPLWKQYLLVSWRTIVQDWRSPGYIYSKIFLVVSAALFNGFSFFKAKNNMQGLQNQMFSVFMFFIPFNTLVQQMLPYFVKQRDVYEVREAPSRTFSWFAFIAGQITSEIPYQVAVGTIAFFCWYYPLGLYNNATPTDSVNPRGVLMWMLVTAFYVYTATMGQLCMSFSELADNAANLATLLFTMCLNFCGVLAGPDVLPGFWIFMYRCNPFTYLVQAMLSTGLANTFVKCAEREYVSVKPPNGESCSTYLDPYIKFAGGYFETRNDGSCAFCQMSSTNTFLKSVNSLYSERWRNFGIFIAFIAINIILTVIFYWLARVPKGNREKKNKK

Efflux inhibition response, inactive:
COc1cc(OC)c2ccc(=O)oc2c1C(CCN1CCCC(C)C1)c1ccc(N(C)C)cc1 (stereo unspecified) 0.72%
Cc1cccc2sc(N(CCCN(C)C)C(=O)c3ccc(Cl)s3)nc12 -1.4%
COc1ccc(-c2c[n+](CC(=O)N3c4ccccc4Sc4ccccc43)c3n2CCC3)cc1 -1.3%
NS(=O)(=O)c1ccc(N2N=C(c3ccccc3)CC2c2ccccc2)cc1 (stereo unspecified) -3.44%
Cc1cccc(C2CC(c3ccccc3)=NN2c2ccc(S(N)(=O)=O)cc2)c1 (stereo unspecified) -1.16%
Cc1ccc(C2CC(c3ccccc3)=NN2c2ccc(S(N)(=O)=O)cc2)cc1 (stereo unspecified) -0.8%
COc1ccc(OC)c2sc(NC(=O)c3ccc(Br)s3)nc12 -1.67%
O=C(C1CCC(CNc2nc(=S)[nH]c3ccccc23)CC1)N1CCN(c2ccc(F)cc2)CC1 (stereo unspecified) -0.38%
CCOc1cccc2sc(NC(=O)c3ccc(Br)s3)nc12 -1.5%
COc1ccc(O)c(C(=O)c2cnc3c(c2)CN(C)C(=O)N3)c1 0.22%
COc1cc(OC)c2c(-c3ccccc3)cc(=O)oc2c1C(CCN1CCCC(C)C1)c1ccc(N(C)C)cc1 (stereo unspecified) -3.3%
O=C(c1ccc2c(c1)OCO2)N1CCC2(CC1)Oc1ccc(F)cc1C(=O)C21CC(c2ccccc2)=NO1 (stereo unspecified) 118%
COc1ccc(C2CC(c3ccccc3C(F)(F)F)=NN2c2ccc(S(N)(=O)=O)cc2)cc1 (stereo unspecified) 30.5%
COc1ncccc1C(=O)NC1CCCc2c1cnn2-c1cc(C)cc(C)c1 (stereo unspecified) -0.65%
O=C(C1CCCN(c2ncnc3c2nc2n3CCCCC2)C1)N1CCN(c2cccc(Cl)c2)CC1 (stereo unspecified) -1.77%
CCCCN1Cc2cc(C(=O)c3cc(OC)ccc3O)cnc2NC1=O -3.22%
Cc1ccc(-c2c[n+](CC(=O)N3c4ccccc4Sc4ccccc43)c3n2CCC3)cc1 -4.43%
COc1ccc(CN2C(=O)C(C)Nc3ncnc(N4CCN(c5ccccc5)CC4)c32)cc1 (stereo unspecified) 1.03%
CC(C)C(=O)N1CCC2(CC1)Oc1ccc(F)cc1C(=O)C21CC(c2ccc(Cl)cc2)=NO1 (stereo unspecified) 86.8%
Cc1ccc(O)c(C(=O)c2cnc3c(c2)CN(C)C(=O)N3)c1 0.64%
COc1ccc(CNC(=O)C(C#N)c2nc3ccccc3nc2N2CCCC2)cc1 (stereo unspecified) -3.36%
NC1=NC[C@H](Cc2ccc(O)cc2)N1CCc1cc(C(F)(F)F)cc(C(F)(F)F)c1 -1.16%
C[C@@]12C(=O)Nc3cc(F)c(F)cc3C(=O)N1[C@H]1c3cc(Cl)ccc3OC[C@@H]1[C@@H]2c1ccccc1 2.74%
O=C(CSc1nnc(Cc2cccs2)n1Cc1ccco1)Nc1cccc(Cl)c1 -3.15%
COc1ccc(C(=O)NC2CC(C)(C)Cc3c2cnn3-c2ccccc2)c(OC)c1 (stereo unspecified) -1.18%
COc1ccc(-c2sc3ccccc3c2-c2ccc(OCCN(C)C)cc2)cc1 215%
O=C(NC1CCCc2c1cnn2-c1ccccc1F)c1ccccn1 (stereo unspecified) -0.24%
Cc1ccc(N2CCN(C(=O)C3CCCN(c4ncnc5c4nc4n5CCCCC4)C3)CC2)c(C)c1 (stereo unspecified) -0.74%
C[C@@]12C(=O)Nc3ccc(Cl)cc3C(=O)N1[C@H]1c3cc(Cl)ccc3OC[C@@H]1[C@@H]2c1ccccc1 1.33%
COc1cccc(N2CCN(C(=O)C3CCCN(c4ncnc5c4nc4n5CCCCC4)C3)CC2)c1 (stereo unspecified) -1.74%

outcome, inactive:
COc1ccc(CNC(=O)C(C#N)c2nc3ccccc3nc2N2CCN(C)CC2)cc1 (stereo unspecified)
